For 37 compounds, growth results are on record in PubChem BioAssay (NCI).

This is part of a sample that, as a whole, favours compounds with a hit. Of some 83,000 tested, about 20% had one in any assay.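 For each line, cells grew in 96-well plates with the test compound present at a single concentration for 48 hours.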 Calls of active or inactive are those of the source. The calls were made as follows: active = growth percent below 10; inactive = the rest.

In the first test the test system is SN12C renal. Put plainly: NCI-60 one-dose screen, 48 h (100 = growth as untreated, 0 = no growth, -100 = all killed). Particulars: 10 µM unless noted.
`O=C(CCCCCCSc1nc(-c2ccc(Cl)cc2)cc(-c2ccc(Cl)cc2)n1)NO`: the growth was 26.1% (inactive).
Same read-out and setting: to `O=C1CC(C(F)(F)F)Cc2nc3ccc(Br)cc3cc21` (centres undefined) belongs 85.8% (inactive); to `COc1ccc(C2NC(=O)C(C#N)c3c2sc2c(F)cccc32)cc1` (centres undefined), 61.5% (inactive); to `CCCCCn1sc(=O)n(Cc2ccc(CNC(=O)OCc3ccc4cccc(O)c4n3)cc2)c1=O`, -79.7% (active).
Consider `O=[N+]([O-])c1cccc(N=NNc2cccc([N+](=O)[O-])c2)c1`, for which the growth was 89.5% (inactive).
For the compound `CCN(CC)CCCOc1ccc2c(c1)O/C(=C\c1cccc(OC)c1)C2=O`, the growth is 87.1% (inactive).
Same read-out and setting: the result for `O=C(OCc1ccc2c(Cl)cc(Cl)c(O)c2n1)N1CCNCC1` reads 32% (inactive); that for `C=CCCCCOc1ccccc1-c1cnc(OCCCCC=C)n1C`, 91.1% (inactive); that for `CSc1nc(=S)c2nc(SC)n(-c3ccccc3)c2[nH]1`, 96.7% (inactive).
Consider `CC1Cc2c(Cl)ncnc2N(C)c2ccc(O)cc21` (centres undefined), for which the growth was 82.6% (inactive).
On the same count and under the same terms, to `Nc1nc(Nc2ccccc2)c2ncn(Cc3ccc4c(c3)OCO4)c2n1` belongs 43% (inactive); to `COc1ccc(-c2cc(-c3ccc(Cl)cc3)nc(SCCCCCCC(=O)NO)n2)cc1`, 41.3% (inactive); to `COc1ccc(C(=O)CSc2nccc(Nc3ccc(C(=O)O)cc3)n2)cc1`, 99.3% (inactive).
Still for that read-out and setting: to `CC1(C)OC2[C@@H](CNC(=O)NC(=O)NC(=O)CI)O[C@@H](n3cnc4c(NC(=O)Nc5ccccc5)ncnc43)[C@H]2O1` (some centres undefined) belongs 82.8% (inactive); to `Cn1cc(-c2noc(-c3cn(C)c4ncc(F)cc34)n2)c2cc(Cl)ccc21`, 40.8% (inactive).
On the same count and under the same terms, the result for `COCCCNc1nc(NC(=O)c2cc(Br)cc(C(F)(F)F)c2)cc(-c2cccnc2)n1` reads 89.1% (inactive); that for `O=C(NCCCNC(=O)OCc1ccc2cccc(O)c2n1)OCc1ccc2cccc(O)c2n1`, 40.4% (inactive); that for `COc1cccc(-c2[nH]c(=S)ncc2C(=O)c2ccccc2)c1`, 94.4% (inactive).
Consider `CCN(CCO)CCC(=O)c1ccc([N+](=O)[O-])cc1`, for which the growth was 107% (inactive).
Same read-out and setting: to `Cc1ccc(N)c(O)c1` belongs 115% (inactive).
In the case of `CC(C)C1=NOC(=O)C1=Cc1cn(-c2ccccc2)nc1-c1ccc(Br)cc1`, the growth was 84.8% (inactive).
On the same count and under the same terms, to `Cc1cc[n+](CCCCCCCCCC[n+]2ccc(C)cc2)cc1` belongs 63.5% (inactive); to `C[C@@H](NC(=O)[C@@H](CC(=O)N1CCC(N2CCCCC2)CC1)N1C(=O)[C@@H](N2C(=O)OC[C@@H]2c2ccccc2)[C@H]1/C=C/c1cccc(Cl)c1)c1ccccc1`, 84.4% (inactive).
As for `C/C=C/C1OC23CCCCC2C(C#N)(C(=N)O3)C1(C#N)C#N` (centres undefined), the growth is 93.7% (inactive).
On the same count and under the same terms, to `CCCOc1ccc(-c2nc(-c3ccc(N)cc3)cs2)cc1` belongs 95.2% (inactive); to `Cc1ccccc1OC(=O)c1cccc(Cl)c1`, 110% (inactive).
Still for that read-out and setting: to `CC(C)c1ccc(C(=O)Nc2nc3ccc(O)cc3s2)cc1` belongs 39.4% (inactive); to `COc1cc(-c2nc(SCCC(C)C)nc(Nc3ccc(S(N)(=O)=O)cc3)c2C#N)cc(OC)c1OC`, 26.4% (inactive).
For `O=C(CSc1nc2ccc([N+](=O)[O-])cc2[nH]1)Nc1cccc(Cl)c1`, the growth was 6.25% (active).
The same measure, in the same setting: to `COc1ccc2nc3cc(Cl)ccc3c(Nc3ccc(O)cc3)c2c1` belongs 67.2% (inactive); to `O=C(OCc1ccc2c(Cl)cc(Cl)c(O)c2n1)N1CCN(C(=O)c2cc3cc(F)ccc3[nH]2)CC1`, 30.1% (inactive); to `COc1ccc(C(C(=O)O)c2ccc(OC)cc2)cc1`, 121% (inactive).
Same read-out and setting: the result for `O=C1COCCN1c1ccc(NCc2cn(Cc3ccc(F)cc3)c3ccccc23)cc1` reads 64.3% (inactive); that for `O=C(Nc1cc(-c2cccnc2)nc(NCCCN2CCOCC2)n1)c1cc(Br)cc(C(F)(F)F)c1`, 67.2% (inactive).
Still for that read-out and setting: to `CS(=O)(=O)c1cccnn1` belongs 89.1% (inactive); to `C[C@]12CCc3c(ccc4cc(O)ccc34)[C@@H]1CC[C@H]2O`, 87.6% (inactive).
With `CN(Cc1cccc(C(F)(F)F)c1)C(=O)[C@@H](CC(=O)N1CCC(N2CCCCC2)CC1)N1C(=O)[C@@H](N2C(=O)OC[C@@H]2c2ccccc2)[C@H]1/C=C/c1ccccc1`, the growth was 82.6% (inactive).

Another test relates to UO-31 renal. The description is as above. Particulars: 10 µM unless noted.
Consider `O=C(CCCCCCSc1nc(-c2ccc(Cl)cc2)cc(-c2ccc(Cl)cc2)n1)NO`, for which the growth is 8.29% (active).
In the case of `O=C1CC(C(F)(F)F)Cc2nc3ccc(Br)cc3cc21` (centres undefined), the growth was 59.7% (inactive).
Same read-out and setting: to `COc1ccc(C2NC(=O)C(C#N)c3c2sc2c(F)cccc32)cc1` (centres undefined) belongs 36.8% (inactive); to `CCCCCn1sc(=O)n(Cc2ccc(CNC(=O)OCc3ccc4cccc(O)c4n3)cc2)c1=O`, -100% (active); to `O=[N+]([O-])c1cccc(N=NNc2cccc([N+](=O)[O-])c2)c1`, 80% (inactive).
Same read-out and setting: the result for `CCN(CC)CCCOc1ccc2c(c1)O/C(=C\c1cccc(OC)c1)C2=O` reads 73.8% (inactive).
Still for that read-out and setting: the result for `O=C(OCc1ccc2c(Cl)cc(Cl)c(O)c2n1)N1CCNCC1` reads 15.3% (inactive); that for `C=CCCCCOc1ccccc1-c1cnc(OCCCCC=C)n1C`, 69.3% (inactive); that for `CSc1nc(=S)c2nc(SC)n(-c3ccccc3)c2[nH]1`, 83.9% (inactive).
Take `CC1Cc2c(Cl)ncnc2N(C)c2ccc(O)cc21` (centres undefined): the growth was 22.5% (inactive).
Still for that read-out and setting: the result for `Nc1nc(Nc2ccccc2)c2ncn(Cc3ccc4c(c3)OCO4)c2n1` reads 49.3% (inactive); that for `COc1ccc(-c2cc(-c3ccc(Cl)cc3)nc(SCCCCCCC(=O)NO)n2)cc1`, 11.8% (inactive).
On the same count and under the same terms, to `COc1ccc(C(=O)CSc2nccc(Nc3ccc(C(=O)O)cc3)n2)cc1` belongs 82% (inactive).
For the compound `CC1(C)OC2[C@@H](CNC(=O)NC(=O)NC(=O)CI)O[C@@H](n3cnc4c(NC(=O)Nc5ccccc5)ncnc43)[C@H]2O1` (some centres undefined), the growth is -78.6% (active).
Still for that read-out and setting: to `Cn1cc(-c2noc(-c3cn(C)c4ncc(F)cc34)n2)c2cc(Cl)ccc21` belongs 53.3% (inactive).
For the compound `COCCCNc1nc(NC(=O)c2cc(Br)cc(C(F)(F)F)c2)cc(-c2cccnc2)n1`, the growth is 60.6% (inactive).
In the case of `O=C(NCCCNC(=O)OCc1ccc2cccc(O)c2n1)OCc1ccc2cccc(O)c2n1`, the growth was 26.9% (inactive).
Still for that read-out and setting: the result for `COc1cccc(-c2[nH]c(=S)ncc2C(=O)c2ccccc2)c1` reads 75.9% (inactive); that for `CCN(CCO)CCC(=O)c1ccc([N+](=O)[O-])cc1`, 75% (inactive); that for `Cc1ccc(N)c(O)c1`, 84.5% (inactive).
Same read-out and setting: to `CC(C)C1=NOC(=O)C1=Cc1cn(-c2ccccc2)nc1-c1ccc(Br)cc1` belongs 67.9% (inactive).
With `Cc1cc[n+](CCCCCCCCCC[n+]2ccc(C)cc2)cc1`, the growth was 99.8% (inactive).
The same measure, in the same setting: the result for `C[C@@H](NC(=O)[C@@H](CC(=O)N1CCC(N2CCCCC2)CC1)N1C(=O)[C@@H](N2C(=O)OC[C@@H]2c2ccccc2)[C@H]1/C=C/c1cccc(Cl)c1)c1ccccc1` reads 58.9% (inactive); that for `C/C=C/C1OC23CCCCC2C(C#N)(C(=N)O3)C1(C#N)C#N` (centres undefined), 76.2% (inactive).
The same measure, in the same setting: to `CCCOc1ccc(-c2nc(-c3ccc(N)cc3)cs2)cc1` belongs 77.1% (inactive); to `Cc1ccccc1OC(=O)c1cccc(Cl)c1`, 80.2% (inactive).
Still for that read-out and setting: the result for `CC(C)c1ccc(C(=O)Nc2nc3ccc(O)cc3s2)cc1` reads 22.1% (inactive).
For the compound `COc1cc(-c2nc(SCCC(C)C)nc(Nc3ccc(S(N)(=O)=O)cc3)c2C#N)cc(OC)c1OC`, the growth was 14.7% (inactive).
On the same count and under the same terms, the result for `O=C(CSc1nc2ccc([N+](=O)[O-])cc2[nH]1)Nc1cccc(Cl)c1` reads 9.96% (active); that for `COc1ccc2nc3cc(Cl)ccc3c(Nc3ccc(O)cc3)c2c1`, 62.1% (inactive).
Turning to `O=C(OCc1ccc2c(Cl)cc(Cl)c(O)c2n1)N1CCN(C(=O)c2cc3cc(F)ccc3[nH]2)CC1`, the growth is 33.4% (inactive).
On the same count and under the same terms, the result for `COc1ccc(C(C(=O)O)c2ccc(OC)cc2)cc1` reads 108% (inactive); that for `O=C1COCCN1c1ccc(NCc2cn(Cc3ccc(F)cc3)c3ccccc23)cc1`, 40.6% (inactive).
On the same count and under the same terms, the result for `O=C(Nc1cc(-c2cccnc2)nc(NCCCN2CCOCC2)n1)c1cc(Br)cc(C(F)(F)F)c1` reads 42% (inactive).
Still for that read-out and setting: the result for `CS(=O)(=O)c1cccnn1` reads 79.9% (inactive); that for `C[C@]12CCc3c(ccc4cc(O)ccc34)[C@@H]1CC[C@H]2O`, 87.2% (inactive); that for `CN(Cc1cccc(C(F)(F)F)c1)C(=O)[C@@H](CC(=O)N1CCC(N2CCCCC2)CC1)N1C(=O)[C@@H](N2C(=O)OC[C@@H]2c2ccccc2)[C@H]1/C=C/c1ccccc1`, 83.4% (inactive).
